In the library only some 11% were active in any assay of this set; here they are far more common.
AMA1-RON2 inh = AMA1-RON2 (P. falciparum) interaction inhibition | Potency, µM (highest dose often 58.2 µM), hits mostly inhibitors | 360,000 compounds, 0.2% hits | AlphaScreen AMA1-biotinylated RON2 peptide binding; note: nearly all actives have a fitted effect of over 45% in size
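AMA1 (3D7) with his tag at 25 nM final met compounds first, then biotinylated RON2 peptide at 25 nM; detection used donor plus acceptor beads, 10 µg/mL apiece, read by AlphaScreen after 30 min at room temperature.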
Pf growth 96h = P. falciparum growth inhibition at 96 hour, primary screen for plastid delayed-death inhibitors | Potency, µM (titrated, usually from 28.7 µM), most hits filed as inhibitors | 320,000 compounds, 6.9% hits | P. falciparum luciferase reporter growth, 96 h | AID 504834
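Plates of compound plus infected erythrocytes (2% hematocrit, 0.05% parasitemia final) incubate 96 hours, 37 C, 5% CO2. Detection reagent added; reduced luminescence from the parasites' luciferase reporter flags inhibition.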
HCV inh = inhibitors of hepatitis C virus infection. 340,000 compounds, 3.4% hits. AID 651820. Potency, µM (titrated, usually from 41.8 µM), most hits filed as inhibitors. Huh7.5.1 HCVcc-Cre infection, luciferase reporter, 44 h
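Compounds are dispensed onto cells plated 4 h earlier at 1,000 per well, with HCVcc-Cre virus (about 0.5 moi) added next. Following 44 h of culture, luminescent signal is measured for 15 sec after 15 min with substrate at room temperature.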
Pf growth 48h = inhibits P. falciparum growth in the first generation, 48 h; 310,000 compounds, 5.9% hits; Potency, µM (top dose mostly 28.7 µM), actives largely listed as inhibitors; P. falciparum luciferase growth in erythrocytes, 48 h; AID 504832
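Luminescence readout; reporter = integrated firefly luciferase in P. falciparum. RBC culture at 2% hematocrit, 0.1% parasitemia final, 37 C/5% CO2; decreased signal taken as growth inhibition.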
A number is an active result; i = inactive; ? = inconclusive; nt = no result given. Calls come from the whole dose curve; as a rule, active = well fitted curve in the direction sought with a large enough effect; inconclusive = small, poorly fitted or top-dose-only effect, or another doubt; inactive = no such curve, though single readings can be large; an effect the other way counts as inactive or inconclusive.

SMILES | AMA1-RON2 inh | Pf growth 96h | HCV inh | Pf growth 48h
CC1=CC(=C(C#N)C#N)C=C(C)N1Cc1ccc(Cl)cc1 | i | i | i | 2.1µM
O=C(Nc1ccc(-c2cn3ccsc3n2)cc1)c1ccc(F)c(S(=O)(=O)N2CCOCC2)c1 | i | 9.3µM | 5.6µM | i
O=C(NC1CCN(Cc2ccc(Cl)cc2)CC1)c1cn(-c2ccccc2)nc1-c1cccnc1 | i | ? | 11µM | 1.9µM
CC[C@H]1CN2CCC1C[C@@H]2[C@H](O)c1ccnc2ccc(OC)cc12 (stereo partly specified) | i | nt | i | nt
COc1ccc2[nH]c3c(c2c1)CCN1C(=O)C(CC(=O)NCc2ccc(OC)c(OC)c2)C[C@H](C(=O)N2CCOCC2)[C@@]31CCC1CCCC1 (stereo partly specified) | i | nt | ? | nt
NNC(=O)C1CC1c1ccccc1 (stereo unspecified) | i | 9.28µM | i | i
CSC1=NC(C)(C)C=C(/C=C/c2ccc(Cl)cc2)N1 | i | ? | 8.9µM | i
CN(Cc1nc(-c2ccc(Cl)cc2)no1)C(=O)c1ccc2c(c1)OCO2 | i | i | i | i
FC(F)C(F)(F)C(F)(F)C(F)(F)c1cc(-c2ccccc2)n[nH]1 | i | i | i | i
COc1ccc(C(=O)Nc2c(N)nc(SCC(=O)Nc3ccc(NC(C)=O)cc3)[nH]c2=O)cc1 | i | 2.6µM | i | 10µM
CCOC(=O)C1CCCN(C(=O)Nc2ccccc2)C1 (stereo unspecified) | i | i | i | nt
CC(=O)c1ccc(N2CCN(C(=O)CCS(=O)(=O)c3ccc4c(c3)NC(=O)CS4)CC2)cc1 | i | ? | i | ?
CN(Cc1nc2ccccc2c(=O)[nH]1)C(=O)C1CC(=O)N(c2cccc3ccccc23)C1 (stereo unspecified) | i | nt | i | nt
CCc1cc2c(NCC3CCCO3)ncnc2s1 (stereo unspecified) | i | i | ? | i
Cn1c(SCc2ccccc2F)nnc1-c1ccccn1 | i | i | i | i
Cn1c(=O)c2c(SCC(=O)c3ccccc3)nc(C3CC3)nc2n(C)c1=O | i | i | i | nt
CC(C)Oc1cc(C(=O)N2CCC(N3CCCCC3)CC2)ccc1Nc1nnc(Cl)c(Nc2ccccc2S(C)(=O)=O)n1 | i | nt | i | nt
COc1ccc(CCC(=O)Nc2cc(S(=O)(=O)N3CCCCC3)ccc2N(C)C)cc1 | i | ? | i | 10.4µM
O=C(NC1CCCC1)C1C2C=CC(C2)C1C(=O)N1CCOCC1 (stereo unspecified) | i | 9.28µM | i | i
CCOc1ccc(S(=O)(=O)NCCC(=O)OCC(=O)N2CC(=O)Nc3ccccc32)cc1 | i | i | i | i
CC(=O)O[C@H]1C(=O)[C@@]2(C)C([C@H](OC(=O)c3ccccc3)[C@]3(O)C[C@H](O)C(C)=C1C3(C)C)[C@]1(OC(C)=O)CO[C@@H]1C[C@H]2O (stereo partly specified) | i | i | ? | i
CCc1ccc(Nc2ncccc2C#N)cc1 | i | i | i | i
Cc1ccc(CN(CC(O)COc2cccc3[nH]cc(C)c23)C(C)(C)C)cc1 (stereo unspecified) | ? | 10.4µM | ? | 10.4µM
O=C(Nc1ccc(N2CCN(Cc3ccccc3F)CC2)cc1)c1ccc([N+](=O)[O-])o1 | i | ? | ? | 1.9µM
COc1ccc(-c2nn(CCC#N)cc2C(=O)Nc2ccccc2)cc1OC | i | i | i | i
O=C(CNc1cccc2ccccc12)N/N=C/c1ccc([N+](=O)[O-])o1 | i | 1.2µM | 10µM | 3.3µM
Nc1ccc(C(=O)Nc2nccs2)cc1 | i | i | i | i
Cc1cc(-c2ccc(S(=O)(=O)N(C)c3ccc(C)c(C)c3)s2)on1 | i | i | 11.2µM | i
CC1CN(C(=O)CCc2cc(C(C)(C)C)c(O)c(C(C)(C)C)c2)CC(C)O1 (stereo unspecified) | i | 7.38µM | ? | ?
